From article PMC7862700, “An all-to-all approach to the identification of sequence-specific readers for epigenetic DNA modifications on cytosine”

Legend:
Test in all cases: DAPPL (digital affinity profiling via proximity ligation, sequencing); 10 mM Tris-HCl pH 7.5, 50 mM NaCl, 1 mM DTT, 4% glycerol, room temperature, 30 min; GST-TFs on glutathione beads, 16-mer random dsDNA library, 0.1% formaldehyde crosslink after washing; high values mean tight binding
Details in all cases: protein: recombinant; tags: N-terminal GST; dsDNA, one strand shown
ELF3 = target: T1, ELF3 (Homo sapiens, UniProt P78545 1-371)
T1 sequence: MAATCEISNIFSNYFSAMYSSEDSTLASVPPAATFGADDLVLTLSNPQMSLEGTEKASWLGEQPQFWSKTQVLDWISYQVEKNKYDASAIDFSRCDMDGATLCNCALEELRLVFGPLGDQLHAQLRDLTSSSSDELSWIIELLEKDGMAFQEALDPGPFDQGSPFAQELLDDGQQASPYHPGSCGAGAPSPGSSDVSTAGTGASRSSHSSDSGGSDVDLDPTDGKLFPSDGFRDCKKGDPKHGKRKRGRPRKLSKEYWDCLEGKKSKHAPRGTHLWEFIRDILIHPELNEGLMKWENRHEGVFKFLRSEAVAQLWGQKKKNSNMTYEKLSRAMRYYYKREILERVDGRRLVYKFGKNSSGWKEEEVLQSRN
Summary of the method: (§1)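 The binding signal reported is, for every hexamer, its read frequency for a factor over its read frequency for the tag-only sample. Reads came from pools of yeast-expressed, GST-fused human transcription factors on glutathione beads, barcoded with DNA and mixed with that sample, which were incubated with 200 nmole of a random double-stranded 16-mer DNA library in Tris/NaCl/DTT/glycerol buffer at room temperature for 30 min. After washing, the pools were crosslinked with 0.1% formaldehyde, proximity-ligated with BsaI/T4 ligase for 1 h at 37 °C, PCR-amplified and sequenced on an Illumina NextSeq500.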

ETS2 = target: T2, ETS2 (Homo sapiens, UniProt P15036 1-469)
T2 sequence: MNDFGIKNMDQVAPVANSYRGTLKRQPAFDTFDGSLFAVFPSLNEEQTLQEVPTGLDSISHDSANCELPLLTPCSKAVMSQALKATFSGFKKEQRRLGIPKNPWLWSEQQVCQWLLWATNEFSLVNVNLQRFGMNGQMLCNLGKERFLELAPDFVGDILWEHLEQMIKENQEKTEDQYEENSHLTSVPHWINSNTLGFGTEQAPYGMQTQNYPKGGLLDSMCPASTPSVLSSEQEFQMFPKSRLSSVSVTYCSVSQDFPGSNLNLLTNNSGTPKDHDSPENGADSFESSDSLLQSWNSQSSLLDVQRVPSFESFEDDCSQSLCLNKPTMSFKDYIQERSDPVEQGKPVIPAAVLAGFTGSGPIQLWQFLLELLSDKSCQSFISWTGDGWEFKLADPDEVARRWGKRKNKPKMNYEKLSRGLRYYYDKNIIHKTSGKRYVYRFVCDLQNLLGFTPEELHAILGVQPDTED
Summary of the method: as §1

SPDEF = target: T3, SPDEF (Homo sapiens, UniProt O95238 1-335)
T3 sequence: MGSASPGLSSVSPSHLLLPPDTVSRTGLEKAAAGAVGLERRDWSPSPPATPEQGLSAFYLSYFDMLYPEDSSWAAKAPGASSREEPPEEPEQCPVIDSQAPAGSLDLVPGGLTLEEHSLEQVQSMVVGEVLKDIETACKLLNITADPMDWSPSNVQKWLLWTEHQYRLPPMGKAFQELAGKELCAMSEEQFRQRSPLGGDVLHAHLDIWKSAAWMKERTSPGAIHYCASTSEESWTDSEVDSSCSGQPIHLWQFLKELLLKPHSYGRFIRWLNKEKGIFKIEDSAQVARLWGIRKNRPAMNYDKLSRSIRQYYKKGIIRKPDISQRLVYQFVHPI
Summary of the method: as §1

ELF5 = target: T4, ELF5 (Homo sapiens, UniProt Q9UKW6-2 1-255)
T4 sequence: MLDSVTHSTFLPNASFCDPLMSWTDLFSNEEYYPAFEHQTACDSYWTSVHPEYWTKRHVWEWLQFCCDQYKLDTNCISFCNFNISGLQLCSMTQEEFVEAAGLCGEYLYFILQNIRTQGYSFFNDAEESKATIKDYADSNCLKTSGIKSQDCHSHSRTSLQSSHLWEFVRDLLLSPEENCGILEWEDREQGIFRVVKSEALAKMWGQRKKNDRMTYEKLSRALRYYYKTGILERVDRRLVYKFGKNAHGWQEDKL
Summary of the method: as §1

ETV3 = target: T5, ETV3 (Homo sapiens, UniProt P41162-2 1-143)
T5 sequence: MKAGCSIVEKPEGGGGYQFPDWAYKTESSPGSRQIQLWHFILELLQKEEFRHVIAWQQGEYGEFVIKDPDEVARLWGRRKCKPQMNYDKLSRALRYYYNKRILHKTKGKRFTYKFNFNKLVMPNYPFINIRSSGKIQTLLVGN
Summary of the method: as §1

SPI1 = SPI1 (Homo sapiens, UniProt P17947 1-270)
Summary of the method: as §1

CRX = CRX (Homo sapiens, UniProt O43186 1-299)
Chain of CRX (O43186 whole entry): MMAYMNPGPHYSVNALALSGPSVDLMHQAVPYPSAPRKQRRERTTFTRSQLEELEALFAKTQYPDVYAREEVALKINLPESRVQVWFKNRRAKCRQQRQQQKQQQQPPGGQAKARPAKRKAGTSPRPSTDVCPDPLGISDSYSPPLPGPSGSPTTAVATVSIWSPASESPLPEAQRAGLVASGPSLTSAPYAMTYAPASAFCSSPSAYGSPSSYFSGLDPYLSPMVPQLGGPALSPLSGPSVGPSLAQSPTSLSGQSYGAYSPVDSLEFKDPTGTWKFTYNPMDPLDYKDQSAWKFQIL
Summary of the method: as §1

ERF = target: T6, ERF (Homo sapiens, UniProt P50548 1-548)
T6 sequence: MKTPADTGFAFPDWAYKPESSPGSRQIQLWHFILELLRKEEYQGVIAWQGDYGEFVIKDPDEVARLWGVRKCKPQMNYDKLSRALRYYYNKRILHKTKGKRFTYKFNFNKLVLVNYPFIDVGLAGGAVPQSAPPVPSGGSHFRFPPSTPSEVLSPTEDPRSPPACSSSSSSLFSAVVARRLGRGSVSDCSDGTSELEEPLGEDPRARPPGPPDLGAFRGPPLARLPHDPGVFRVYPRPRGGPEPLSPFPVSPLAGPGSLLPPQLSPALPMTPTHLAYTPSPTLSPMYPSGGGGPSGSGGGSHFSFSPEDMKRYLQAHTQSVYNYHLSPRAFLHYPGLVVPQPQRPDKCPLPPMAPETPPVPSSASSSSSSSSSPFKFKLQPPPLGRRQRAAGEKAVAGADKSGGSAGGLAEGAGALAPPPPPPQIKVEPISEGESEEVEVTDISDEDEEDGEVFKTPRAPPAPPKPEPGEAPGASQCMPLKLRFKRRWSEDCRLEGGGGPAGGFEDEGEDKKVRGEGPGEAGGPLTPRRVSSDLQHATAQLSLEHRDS
Summary of the method: as §1

ETV6 = ETV6 (Homo sapiens, UniProt P41212 1-452)
Chain of ETV6 (P41212 whole entry): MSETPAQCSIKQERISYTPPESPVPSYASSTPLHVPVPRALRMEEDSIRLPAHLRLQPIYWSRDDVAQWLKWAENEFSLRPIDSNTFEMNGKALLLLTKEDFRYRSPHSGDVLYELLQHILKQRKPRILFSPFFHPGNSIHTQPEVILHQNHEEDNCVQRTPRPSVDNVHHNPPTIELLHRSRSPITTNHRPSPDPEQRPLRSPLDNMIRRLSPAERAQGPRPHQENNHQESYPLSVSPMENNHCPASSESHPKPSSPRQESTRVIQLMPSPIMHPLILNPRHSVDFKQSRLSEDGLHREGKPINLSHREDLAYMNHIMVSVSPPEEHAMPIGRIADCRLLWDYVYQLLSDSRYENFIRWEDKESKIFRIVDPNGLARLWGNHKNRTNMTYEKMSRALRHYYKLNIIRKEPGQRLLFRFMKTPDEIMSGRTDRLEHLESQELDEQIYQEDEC
Summary of the method: as §1

GABPA = target: T7, GABPA (Homo sapiens, UniProt Q06546 1-454)
T7 sequence: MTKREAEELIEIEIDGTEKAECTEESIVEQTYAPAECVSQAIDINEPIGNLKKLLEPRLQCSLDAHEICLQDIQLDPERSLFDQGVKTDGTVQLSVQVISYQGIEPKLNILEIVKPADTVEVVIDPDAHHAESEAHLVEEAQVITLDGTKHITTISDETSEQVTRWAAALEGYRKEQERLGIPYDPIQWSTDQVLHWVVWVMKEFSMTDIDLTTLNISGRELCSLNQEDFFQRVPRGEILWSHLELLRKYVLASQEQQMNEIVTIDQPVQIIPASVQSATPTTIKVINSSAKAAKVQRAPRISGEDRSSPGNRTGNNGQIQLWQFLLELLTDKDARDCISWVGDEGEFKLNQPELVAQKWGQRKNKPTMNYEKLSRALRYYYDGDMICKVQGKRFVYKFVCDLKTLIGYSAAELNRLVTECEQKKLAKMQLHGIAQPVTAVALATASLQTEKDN
Summary of the method: as §1

ERG = target: T8, ERG (Homo sapiens, UniProt P11308 1-479)
T8 sequence: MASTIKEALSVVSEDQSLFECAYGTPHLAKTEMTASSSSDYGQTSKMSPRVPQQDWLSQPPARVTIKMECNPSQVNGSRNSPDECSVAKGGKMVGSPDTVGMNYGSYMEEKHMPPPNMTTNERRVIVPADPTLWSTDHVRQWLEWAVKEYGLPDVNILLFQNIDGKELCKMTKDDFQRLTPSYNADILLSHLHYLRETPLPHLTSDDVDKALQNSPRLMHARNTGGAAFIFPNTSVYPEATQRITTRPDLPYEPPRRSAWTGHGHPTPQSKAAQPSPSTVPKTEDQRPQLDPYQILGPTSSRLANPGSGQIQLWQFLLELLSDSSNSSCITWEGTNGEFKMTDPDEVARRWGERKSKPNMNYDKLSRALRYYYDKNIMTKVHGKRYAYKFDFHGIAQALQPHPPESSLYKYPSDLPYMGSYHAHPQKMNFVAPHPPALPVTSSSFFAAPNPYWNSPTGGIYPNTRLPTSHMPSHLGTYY
Summary of the method: as §1

FEV = target: T9, FEV (Homo sapiens, UniProt Q99581 1-238)
T9 sequence: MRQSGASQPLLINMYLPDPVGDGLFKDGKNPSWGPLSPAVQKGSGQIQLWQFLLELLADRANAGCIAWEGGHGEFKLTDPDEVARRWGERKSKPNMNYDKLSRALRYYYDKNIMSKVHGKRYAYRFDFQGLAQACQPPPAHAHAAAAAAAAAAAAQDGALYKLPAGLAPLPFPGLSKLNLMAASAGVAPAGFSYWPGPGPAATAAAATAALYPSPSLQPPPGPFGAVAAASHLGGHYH
Summary of the method: as §1

ELF1 = ELF1 (Homo sapiens, UniProt P32519 1-619)
Chain of ELF1 (P32519 whole entry): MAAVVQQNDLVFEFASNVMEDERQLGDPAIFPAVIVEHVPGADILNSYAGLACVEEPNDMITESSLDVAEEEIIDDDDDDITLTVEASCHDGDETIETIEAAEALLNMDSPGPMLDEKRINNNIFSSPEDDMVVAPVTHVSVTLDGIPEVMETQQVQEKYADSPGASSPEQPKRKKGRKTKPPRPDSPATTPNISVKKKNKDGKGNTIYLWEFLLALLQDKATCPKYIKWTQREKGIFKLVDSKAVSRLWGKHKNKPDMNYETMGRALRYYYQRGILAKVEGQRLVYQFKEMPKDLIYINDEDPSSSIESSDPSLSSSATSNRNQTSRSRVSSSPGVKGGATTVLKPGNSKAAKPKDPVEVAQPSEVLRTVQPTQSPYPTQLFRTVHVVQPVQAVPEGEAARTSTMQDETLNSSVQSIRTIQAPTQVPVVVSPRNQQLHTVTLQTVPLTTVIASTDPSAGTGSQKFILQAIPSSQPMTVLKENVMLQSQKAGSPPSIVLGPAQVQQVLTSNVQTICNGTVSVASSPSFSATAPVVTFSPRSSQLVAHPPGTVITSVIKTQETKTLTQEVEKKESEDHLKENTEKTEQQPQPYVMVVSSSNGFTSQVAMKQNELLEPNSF
Summary of the method: as §1

EHF = target: T10, EHF (Homo sapiens, UniProt Q9NZC4 1-300)
T10 sequence: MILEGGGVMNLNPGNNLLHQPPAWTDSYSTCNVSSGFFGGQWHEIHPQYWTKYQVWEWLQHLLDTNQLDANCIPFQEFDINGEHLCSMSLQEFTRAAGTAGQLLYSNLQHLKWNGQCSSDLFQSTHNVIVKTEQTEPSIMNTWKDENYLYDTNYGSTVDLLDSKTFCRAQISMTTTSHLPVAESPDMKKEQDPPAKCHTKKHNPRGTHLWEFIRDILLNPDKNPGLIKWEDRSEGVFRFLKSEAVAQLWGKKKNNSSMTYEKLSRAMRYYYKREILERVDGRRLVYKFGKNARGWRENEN
Summary of the method: as §1

For CGCGGA, the binding signal (ELF3) was 1.07 fold enrichment (6-mer frequency, TF over GST control), the binding signal (ETS2) was 1 fold enrichment (6-mer frequency, TF over GST control) and the binding signal (SPDEF) was 1.03 fold enrichment (6-mer frequency, TF over GST control). The binding signal (ELF5) was 1.03 fold enrichment (6-mer frequency, TF over GST control) and the binding signal (ETV3) was 1.01 fold enrichment (6-mer frequency, TF over GST control).
For AAGGGA, the binding signal (SPI1) was 1.07 fold enrichment (6-mer frequency, TF over GST control) and the binding signal (ELF3) was 1.03 fold enrichment (6-mer frequency, TF over GST control).
With GTGCAC the binding signal (SPI1) was 1.07 fold enrichment (6-mer frequency, TF over GST control) and the binding signal (ELF3) was 1.02 fold enrichment (6-mer frequency, TF over GST control).
For AGTCTT, the binding signal (SPI1) was 1.03 fold enrichment (6-mer frequency, TF over GST control), the binding signal (CRX) was 1.02 fold enrichment (6-mer frequency, TF over GST control) and the binding signal (ERF) was 1.01 fold enrichment (6-mer frequency, TF over GST control). The binding signal (ELF5) was 1.08 fold enrichment (6-mer frequency, TF over GST control).
In the case of ATCAGG, the binding signal (CRX) is reported as 1.04 fold enrichment (6-mer frequency, TF over GST control).
In the case of AGTACG, the binding signal (SPI1) is reported as 1.02 fold enrichment (6-mer frequency, TF over GST control), the binding signal (ELF3) is reported as 1.01 fold enrichment (6-mer frequency, TF over GST control) and the binding signal (ETV6) is reported as 1.03 fold enrichment (6-mer frequency, TF over GST control).
ATTGGA was tested, and the binding signal (CRX) was 1.03 fold enrichment (6-mer frequency, TF over GST control).
In the case of GCGGAT, the binding signal (CRX) is reported as 1.2 fold enrichment (6-mer frequency, TF over GST control) and the binding signal (SPDEF) is reported as 1.25 fold enrichment (6-mer frequency, TF over GST control).
For AGCCGA, the binding signal (CRX) was 1.08 fold enrichment (6-mer frequency, TF over GST control).
For GTCTGC, the binding signal (GABPA) was 1.01 fold enrichment (6-mer frequency, TF over GST control).
AGGATA was tested, and the binding signal (ERG) was 1.06 fold enrichment (6-mer frequency, TF over GST control), the binding signal (FEV) was 1.01 fold enrichment (6-mer frequency, TF over GST control) and the binding signal (CRX) was 1.14 fold enrichment (6-mer frequency, TF over GST control). The binding signal (SPDEF) was 1.31 fold enrichment (6-mer frequency, TF over GST control), the binding signal (ELF5) was 1.17 fold enrichment (6-mer frequency, TF over GST control) and the binding signal (ETV3) was 1.06 fold enrichment (6-mer frequency, TF over GST control).
In the case of TGTCGC, the binding signal (ELF1) is reported as 1.04 fold enrichment (6-mer frequency, TF over GST control), the binding signal (EHF) is reported as 1.03 fold enrichment (6-mer frequency, TF over GST control) and the binding signal (SPI1) is reported as 1.02 fold enrichment (6-mer frequency, TF over GST control). For the same sequence, the binding signal (FEV) was 1.02 fold enrichment (6-mer frequency, TF over GST control), the binding signal (ELF3) was 1.08 fold enrichment (6-mer frequency, TF over GST control) and the binding signal (ERF) was 1.04 fold enrichment (6-mer frequency, TF over GST control). For the same sequence, the binding signal (ELF5) was 1.04 fold enrichment (6-mer frequency, TF over GST control) and the binding signal (ETV6) was 1.01 fold enrichment (6-mer frequency, TF over GST control).
